Screening results: PubChem BioAssay, National Center for Advancing Translational Sciences (NCATS)
HTT ATP protect = protects HTT-Q103 PC12 cells, measured by ATP; PC12 HTT-Q103 induced, cytoprotection, ATP luminescence, 40 h; Potency, µM (top dose mostly 56.4 µM), inactives show cytoprotection (ATP increase), most hits filed as activators; hit rate 0.14% among 230,000; also: % of control where 0% means no effect; nearly all actives have a fitted effect of over 45% in size
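Cells were plated at 1500 per well in phenol red-free DMEM with 5% equine and 5% calf serum. Tebufenozide (100 nM final) and compounds were added, then ATPlite reagent, and luminescence was read.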
HTT aggregate = inhibitors of mutant huntingtin aggregate formation in PC12 cells; Potency, µM (series often up to 46.1 µM), for the others: top-dose activity change, negative = inhibition, hits mostly inhibitors; hit rate 1.1% among 220,000; PC12 HttQ103-GFP aggregates, Acumen cytometry, 40 h; also: % is scaled to controls: 0 for no effect and ±100 for the full control effect; nearly all actives have a fitted effect of over 60% in size
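Read-out: GFP aggregate count by laser scanning cytometer (488 nm excitation, 500-530 nm emission, 1–25 µm objects >6 SD above background). Cells: PC12, inducible HTTex1-Q103-GFP, 100 nM tebufenozide; compounds titrated.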
L3MBTL1 block = L3MBTL1 (human) inhibition. AlphaScreen L3MBTL1–H3K9me1 peptide binding. Potency, µM (titrated, usually from 57.1 µM), without a hit: top-dose activity, negative = inhibition, usual class: inhibitors. hit rate 0.66% among 230,000; also: % is scaled to controls: 0 for no effect and ±100 for the full control effect; nearly all actives have a fitted effect of over 60% in size
Target sequence (Q9Y468 whole entry, looked up): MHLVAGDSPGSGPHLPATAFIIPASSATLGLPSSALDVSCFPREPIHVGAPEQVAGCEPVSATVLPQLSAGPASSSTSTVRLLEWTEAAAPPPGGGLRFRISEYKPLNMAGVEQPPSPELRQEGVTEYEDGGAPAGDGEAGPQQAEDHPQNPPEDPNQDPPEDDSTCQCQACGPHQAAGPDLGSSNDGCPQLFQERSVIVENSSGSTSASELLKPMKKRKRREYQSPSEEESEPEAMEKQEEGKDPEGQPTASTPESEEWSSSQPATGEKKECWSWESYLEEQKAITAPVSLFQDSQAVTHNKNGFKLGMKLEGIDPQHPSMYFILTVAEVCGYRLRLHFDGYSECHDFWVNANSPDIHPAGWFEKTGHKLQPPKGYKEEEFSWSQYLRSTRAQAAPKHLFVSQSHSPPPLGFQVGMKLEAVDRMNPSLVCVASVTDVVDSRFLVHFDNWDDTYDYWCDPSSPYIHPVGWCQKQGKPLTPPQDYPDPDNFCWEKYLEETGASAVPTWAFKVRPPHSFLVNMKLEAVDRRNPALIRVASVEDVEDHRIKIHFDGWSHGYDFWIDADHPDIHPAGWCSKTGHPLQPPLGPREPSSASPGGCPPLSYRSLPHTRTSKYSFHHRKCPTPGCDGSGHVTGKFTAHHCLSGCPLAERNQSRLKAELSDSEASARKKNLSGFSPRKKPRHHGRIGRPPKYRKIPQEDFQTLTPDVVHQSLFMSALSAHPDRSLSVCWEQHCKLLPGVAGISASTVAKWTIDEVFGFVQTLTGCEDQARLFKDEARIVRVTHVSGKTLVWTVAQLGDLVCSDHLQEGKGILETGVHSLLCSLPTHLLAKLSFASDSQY
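Read-out is AlphaScreen signal from streptavidin donor and nickel chelate acceptor beads (10 ug/mL final each) bridging L3MBTL1 (50 nM) and biotinylated K9-monomethylated H3(1-15) peptide (75 nM), after 30 min compound exposure at room temperature.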
KDM4E inh = blocks human JMJD2E demethylase activity. B2RXH2. JMJD2E catalytic domain, FDH-coupled NADH fluorescence (FDH is formaldehyde dehydrogenase). Potency, µM (titrated, usually from 57.1 µM), without a hit: top-dose activity change, negative = inhibition, hits mostly inhibitors. hit rate 1.6% among 230,000. AID 2147; active = well fitted inhibition curve with a large enough effect, not every such curve was filed as active; inconclusive = small, poorly fitted or top-dose-only effect, or another doubt; inactive = no such curve, though single readings can be large or run the other way;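 also: 0% = wells with enzyme and -100% = buffer wells without enzyme; nearly all actives have a fitted effect of over 50% in size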
The depositor's hits bear a star; ? = inconclusive; . = no result given; [ ] = remark or other dose. Only some compounds are listed: those with a hit (about 1.8% of all), similar ones and a draw of the others. Unless noted, calls follow the shape of the dose curve; as a rule, active = well fitted curve in the direction sought with a large enough effect; inconclusive = small, poorly fitted or top-dose-only effect, or another doubt; inactive = no such curve, though single readings can be large; an effect the other way counts as inactive or inconclusive. Potency is read from the fitted curve at half-maximal effect.

SMILES	HTT ATP protect	HTT aggregate	L3MBTL1 block	KDM4E inh
CO[C@H]1COC(=O)C/C=C\[C@@H](C)COC(=O)[C@@H](CCSC)NC(=O)C/C=C\[C@@H]1C	-37%[10 µM]	.	.	.
NC(=O)N/N=C/c1c(Sc2nnnn2-c2ccccc2)nc2ccccn2c1=O	4.5µM*	12%[9.22 µM]	-1%	?
CCC1CCCCN1C(=O)CSc1nc2ccsc2c(=O)n1Cc1ccccc1 (stereo not drawn)	-33%	16µM*	.	-5%
Cc1cc(C(=O)Nn2c(-c3ccc(Br)cc3)nc3ccccc3c2=O)ccc1[N+](=O)[O-]	8%[10 µM]	35µM*	0%	-8%
CCCCCc1ccc(OCCCC[n+]2ccccc2)c(CCCCC)c1	-91%	11µM*	.	-2%
COc1ccc(-c2c(C)oc3cc(O)cc(O)c3c2=O)cc1OC	-3%	-17%	5%	-3%
CNC(=O)[C@H](Cc1c[nH]c2ccccc12)NC(=O)[C@@H](CC(=O)NO)CC(C)C	14%	15%	.	.
Cc1c(C(=O)N(C)Cc2ccccc2)oc2ccc(S(=O)(=O)N3CCCC3)cc12	-77%	11µM*	-8%	-5%
OC[C@@H]1O[C@@H](O)[C@H](N=Cc2ccc3c(c2)OCO3)[C@@H](O)[C@@H]1O	-21%[10 µM]	.	.	.
COc1cccc(/C=N/NC(=O)C(=O)N/N=C/c2cccc(OC)c2O)c1O	-29%	?	?	?
CN=C1N[C@H](c2ccccc2)N(c2ccccc2)S1	-70%	.	.	7.9µM*
O=c1c(Cl)cc(Cl)nn1-c1ccccc1	24%[10 µM]	18µM*	2%	4%
Cc1nc2cc(NC(=O)N3CCN(c4ccccn4)CC3)ccc2o1	-9%	29%	.	?
[O-]c1c[n+](-c2ccc(-[n+]3cc([O-])on3)cc2)no1	-61%[1.9 µM]	6%[9.22 µM]	?	25µM*
Oc1ccc(N2CCN(c3ncnc4sc5c(c34)CCC5)CC2)cc1	6%[10 µM]	11µM*	-21%	-15%
COc1ccc(COc2ccccc2C(N)=O)cc1F	.	16µM*	-4%	3%
CC1CC(C)CN(c2ccc([N+](=O)[O-])cc2-c2nn[nH]n2)C1 (stereo not drawn)	-10%[10 µM]	-3%	-4%	3.2µM*
Cc1cc(Nc2ccccc2)nc(-c2ccccc2O)n1	-11%[0.074 µM]	?	.	?
Cc1cn([C@H]2C[C@H](O)[C@@H](COC(N)=O)O2)c(=O)[nH]c1=O	3%[10 µM]	.	.	.
O=C(NN1C(=O)/C(=C/C=C/c2ccco2)SC1=S)c1ccccc1O	20%[10 µM]	-22%[9.22 µM]	1.3µM*	13µM*
CCOC(=O)c1sc(NC(=O)c2ccc(Cl)s2)cc1C	-8%[10 µM]	-15%	4%	-2%
C[C@@]12CCC(=O)C=C1CC[C@H]1[C@@H]2[C@@H](O)C[C@]2(C)[C@@H]1CC[C@@]2(O)C(=O)CO	-5%[10 µM]	.	.	.
CO[C@@H]1COC(=O)[C@H](C)NC(=O)C/C=C\[C@@H](C)[C@@H](NS(=O)(=O)c2ccc(C)cc2)COC(=O)C/C=C\[C@@H]1C	-43%[10 µM]	.	.	.
CC1=C(C#N)C(NC(=O)C2CC2)(C(F)(F)F)C(=O)N1 (stereo not drawn)	-55%[10 µM]	0.32µM*	-3%[11.4 µM]	7%
Cc1ccc2nc3nc4ccc[nH]c4cc3c2c1	11%[10 µM]	.	.	.
SMILES	HTT ATP protect	HTT aggregate	L3MBTL1 block	KDM4E inh
CCCn1c(CNc2ccccc2O)nc2ccccc21	-11%	?	.	14µM*
CC(C)(C)c1nnc(N/N=C/c2ccccc2O)n(N)c1=O	-66%[10 µM]	?	16µM*	28µM*
N#Cc1cccc(-c2ccc3ncnc(NCCN4CCOCC4)c3c2)c1	-100%	.	.	.
Cc1csc(NC(=O)c2cccn2C)n1	-5%	11%	-6%	1%
CCCCC1=CC2=C(c3ccco3)C(=O)C(C)(OC(=O)c3ccc(Cl)nc3)C(=O)C2=CO1 (stereo not drawn)	-19%	.	.	-5%
CCN(CC)c1ncnc2ccc(Br)cc12	15%	13µM*	3%	1%
COC(=O)N[C@@H](CCc1ccccc1)[C@]1(C(=O)OC)CCCC1=O	-13%	.	.	0%
O=c1c(Br)c(Br)cnn1-c1ccccc1	-97%[10 µM]	5.6µM*	0%	3%
C=CCc1cccc(/C=C/c2cc(=O)c3ccccc3[nH]2)c1O	-88%[10 µM]	3.2µM*	-15%	-21%
O=C1C(NS(=O)(=O)c2ccccc2)=C(N2CCN(c3ccc(F)cc3)CC2)C(=O)c2ccccc21	12%[10 µM]	9%[9.22 µM]	?	-5%
O=C(c1cnn(-c2ccccc2)c1)c1ccccc1O	2%[10 µM]	11µM*	5%	-4%
CCCCC1C(=O)N(c2ccccc2)N(c2ccc(O)cc2)C1=O (stereo not drawn)	2.2µM*	.	3%	3%
O=C(CSc1nnnn1-c1ccccc1)NC(=O)NCc1ccco1	12%	2%	.	-2%
O=c1cc(-c2ccc(O)cc2)oc2c(O)c(O)c(O)c(O)c12	-6%[10 µM]	-1%[9.22 µM]	3.2µM*	13µM*
CCNc1ncc2nc(-c3ccccc3)c(=O)n(C3CC3)c2n1	-121%	.	.	.
Cc1cc(=O)oc2cc(OC3C=CC(C#CC(C)(C)C)OC3CO)ccc12 (stereo not drawn)	-10%[10 µM]	.	.	.
O=c1c(O)c(-c2ccc(O)cc2O)oc2cc(O)cc(O)c12	?	-28%	?	25µM*
CCCCCCCCCCCCCCCC(=O)NCCCC(=O)O	-10%	.	.	-2%
CC(C)(C)NC[C@H](O)CSc1nc(-c2ccc(C(N)=O)s2)cs1	29%	11%	.	.
C/C(=N\OCC(=O)Nc1ccc2c(c1)OCCO2)c1ccc2c(c1)OCCO2	-13%[10 µM]	28µM*	?	-5%
NC(=S)n1[nH]c(-c2ccc([N+](=O)[O-])cc2)c(N=Nc2ccc(Cl)cc2)c1=O	-85%	7.9µM*	?	-5%
CC(C)(C)NC(=O)Nc1ccc(F)c(Cl)c1	-26%	13µM*	4%	-1%
COc1ccc(-n2cnc3ccccc32)cc1	-11%	14µM*	.	-2%
COc1cccc(Cn2c(=O)c(-c3ccc(Cl)cc3)nc3cnc(N(C)C)nc32)c1	-5%	.	.	.
CCC1CN2CCC1CC2[C@@H](NC(=S)Nc1cc(C(F)(F)F)cc(C(F)(F)F)c1)c1cccc2ccc(OC)cc12 (stereo partly drawn)	-39%	.	.	-18%
SMILES	HTT ATP protect	HTT aggregate	L3MBTL1 block	KDM4E inh
O=C(Nc1nncs1)c1cc2c(s1)CCC2	-83%	-16%	-3%	-3%
O=C(/C=C/c1ccc(O)c(O)c1)c1ccc(S(=O)(=O)N2CCCCCC2)cc1	-1%[10 µM]	?	?	28µM*
O=c1c(-c2ccccc2)c1-c1ccccc1	11µM*	14µM*	.	0%
Cc1nc(NC2CCCCC2)c2nc(-c3ccccc3)n(CCCN3CCOCC3)c2n1	-46%	.	.	?
Brc1ccc2c(c1)c1cc(Br)ccc1n2CC1CO1 (stereo not drawn)	-58%	.	.	4%
C/C(CCN1CCCc2nc(C)c(C)cc21)=N\OC[C@@H](O)COCc1ccco1	4%[10 µM]	.	.	.
